Common to all, as to design: scale not given: direction of the effect not stated beside the values
Assay [1] has as its target Protein translocase subunit SecA (Escherichia coli (strain K12)) (UniProt P10408). As to the kind of experiment: Assay to Identify E. coli SecA ATPase Inhibitors. It counts as functional. The settings on record: 30 µM.
In assay [2] the target is T1, Ubiquitin-activating enzyme e1, putative (Leishmania donovani (strain BPK282A1)) (UniProt E9BSI1).
T1 sequence (whole entry): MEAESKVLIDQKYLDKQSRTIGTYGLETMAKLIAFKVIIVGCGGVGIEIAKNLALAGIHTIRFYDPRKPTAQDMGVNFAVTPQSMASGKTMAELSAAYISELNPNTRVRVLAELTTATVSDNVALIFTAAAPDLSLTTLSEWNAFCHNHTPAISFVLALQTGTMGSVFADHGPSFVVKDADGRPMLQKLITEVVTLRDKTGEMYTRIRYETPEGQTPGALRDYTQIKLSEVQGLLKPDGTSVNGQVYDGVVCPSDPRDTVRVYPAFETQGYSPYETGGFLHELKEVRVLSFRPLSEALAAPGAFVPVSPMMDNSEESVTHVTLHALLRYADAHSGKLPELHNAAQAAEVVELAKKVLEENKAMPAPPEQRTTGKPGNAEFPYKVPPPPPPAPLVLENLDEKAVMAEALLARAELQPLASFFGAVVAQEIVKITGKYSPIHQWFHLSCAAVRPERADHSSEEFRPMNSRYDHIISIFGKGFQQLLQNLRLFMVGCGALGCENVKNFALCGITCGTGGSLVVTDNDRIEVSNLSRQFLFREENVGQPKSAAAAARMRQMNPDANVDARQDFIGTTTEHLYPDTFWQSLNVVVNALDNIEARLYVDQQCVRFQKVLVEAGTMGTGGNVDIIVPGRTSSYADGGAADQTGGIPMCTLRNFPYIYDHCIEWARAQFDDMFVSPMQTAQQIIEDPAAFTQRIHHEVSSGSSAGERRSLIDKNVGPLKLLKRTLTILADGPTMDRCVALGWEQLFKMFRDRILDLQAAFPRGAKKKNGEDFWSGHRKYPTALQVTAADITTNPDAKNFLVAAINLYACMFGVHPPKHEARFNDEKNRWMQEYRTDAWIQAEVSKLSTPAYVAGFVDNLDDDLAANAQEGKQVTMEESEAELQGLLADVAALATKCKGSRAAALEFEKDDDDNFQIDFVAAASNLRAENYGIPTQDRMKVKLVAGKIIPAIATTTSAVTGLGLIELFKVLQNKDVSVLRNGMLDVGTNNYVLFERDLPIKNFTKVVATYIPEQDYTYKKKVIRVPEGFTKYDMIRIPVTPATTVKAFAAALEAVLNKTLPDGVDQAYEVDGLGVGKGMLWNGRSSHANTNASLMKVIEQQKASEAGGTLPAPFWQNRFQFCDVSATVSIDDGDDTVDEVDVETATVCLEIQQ
In words: Leishmania donovani Ubiquitin Activating Enzyme (LdE1). In kind it is functional. Particulars: 30 µM.

Assay [3] has as its target Sialic acid-binding Ig-like lectin 9 (Homo sapiens) (UniProt Q9Y336). In words: Hs-Siglec9 ALPHAscreen SOP 20170721. Particulars: 10 µM.
Another assay relates to Trypanosoma cruzi. In words: Trypanosoma cruzi phosphomannomutase and mannose-1-phosphate guanylyltransferase assay. In kind it is functional. The settings on record: 10 µM.
Assay [4] addresses T2, Arginase-2, mitochondrial (Homo sapiens) (UniProt P78540).
T2 sequence (whole entry): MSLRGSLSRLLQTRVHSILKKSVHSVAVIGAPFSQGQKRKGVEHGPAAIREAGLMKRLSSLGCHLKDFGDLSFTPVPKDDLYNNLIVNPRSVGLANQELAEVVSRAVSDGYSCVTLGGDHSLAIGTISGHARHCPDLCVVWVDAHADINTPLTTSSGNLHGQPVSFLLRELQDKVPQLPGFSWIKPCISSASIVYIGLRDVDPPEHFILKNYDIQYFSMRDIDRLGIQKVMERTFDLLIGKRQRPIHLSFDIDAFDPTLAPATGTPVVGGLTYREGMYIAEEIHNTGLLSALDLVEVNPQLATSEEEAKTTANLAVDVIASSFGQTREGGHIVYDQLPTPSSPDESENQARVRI
In words: in vitro enzyme assay to detect the production of urea directly proportional to the activity of Arginase II. Note: in the data most compounds retested in dose-response had high values. It counts as functional. The settings on record: 33.3 µM.

Assay [5] addresses T3, Proteasome subunit beta (Trypanosoma cruzi) (UniProt O96673).
T3 sequence (whole entry): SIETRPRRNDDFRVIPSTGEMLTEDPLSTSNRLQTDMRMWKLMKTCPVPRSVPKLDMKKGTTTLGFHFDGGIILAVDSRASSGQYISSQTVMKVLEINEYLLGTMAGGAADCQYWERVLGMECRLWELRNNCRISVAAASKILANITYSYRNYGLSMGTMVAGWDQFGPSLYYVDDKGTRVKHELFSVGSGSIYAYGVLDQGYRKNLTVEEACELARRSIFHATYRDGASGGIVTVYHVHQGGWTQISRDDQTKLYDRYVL
In words: Trypanosoma cruzi proteasome chymotrypsin-like activity (TcProtChymo) assay. Note: in the data most compounds retested in dose-response had high values. In kind it is functional. The settings on record: 9.37 µM.

The next assay is filed under the species Homo sapiens. As to the kind of experiment: To identify inhibition of the IFN signalling (Jak-Stat) pathway via expression of an eGFP reporter gene under the control of an IFN-stimulated response element (ISRE) containing MxA promoter. In kind it is functional. Particulars: 30 µM. For orientation: A reporter such as luciferase makes a cellular process visible.

Assay [6] addresses T4, Tyrosyl-tRNA synthetase, putative (Trypanosoma cruzi (strain CL Brener)) (UniProt Q4DSP6).
T4 sequence (whole entry): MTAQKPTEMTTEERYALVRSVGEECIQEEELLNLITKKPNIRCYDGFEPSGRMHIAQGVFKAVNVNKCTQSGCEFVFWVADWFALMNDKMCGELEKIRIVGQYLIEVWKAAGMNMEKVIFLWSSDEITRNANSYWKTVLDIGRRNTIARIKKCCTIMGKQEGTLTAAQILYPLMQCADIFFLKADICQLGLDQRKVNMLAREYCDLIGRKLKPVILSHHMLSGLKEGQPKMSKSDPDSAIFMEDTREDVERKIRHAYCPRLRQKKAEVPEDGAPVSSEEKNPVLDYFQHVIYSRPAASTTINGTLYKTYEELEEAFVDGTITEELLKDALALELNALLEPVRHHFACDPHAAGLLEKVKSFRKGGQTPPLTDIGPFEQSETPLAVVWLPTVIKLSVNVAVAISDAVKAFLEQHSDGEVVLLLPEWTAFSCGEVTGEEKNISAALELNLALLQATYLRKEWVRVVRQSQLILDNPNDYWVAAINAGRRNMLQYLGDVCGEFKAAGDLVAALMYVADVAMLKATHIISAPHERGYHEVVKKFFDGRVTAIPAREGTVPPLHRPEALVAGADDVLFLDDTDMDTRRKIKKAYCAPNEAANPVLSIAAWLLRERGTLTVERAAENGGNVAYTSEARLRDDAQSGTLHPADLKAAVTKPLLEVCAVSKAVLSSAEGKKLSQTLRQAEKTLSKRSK
As to the kind of experiment: Trypanosoma cruzi tyrosyl tRNA synthetase (TcYRS) _High Tyrosine SOP. Note: in the data most compounds retested in dose-response had high values. In kind it is functional. The settings on record: 30 µM.

The target of assay [7] is T4, Tyrosyl-tRNA synthetase, putative (Trypanosoma cruzi (strain CL Brener)). As to the kind of experiment: Trypanosoma cruzi tyrosyl tRNA synthetase (TcYRS) SOP. In kind it is functional. The settings on record: 30 µM.
For assay [8], the target named is Chromo domain-containing protein 1 (Saccharomyces cerevisiae (strain ATCC 204508 / S288c) (Baker's yeast)) (UniProt P32657). In words: ScCHD-1 Enzyme Inhibition Assay. Note: in the data most compounds retested in dose-response had high values. It counts as functional. Particulars: 30 µM.
Sequence of Chromo domain-containing protein 1 (Saccharomyces cerevisiae (strain ATCC 204508 / S288c) (Baker's yeast)) (P32657 whole entry, the tested form may be a part): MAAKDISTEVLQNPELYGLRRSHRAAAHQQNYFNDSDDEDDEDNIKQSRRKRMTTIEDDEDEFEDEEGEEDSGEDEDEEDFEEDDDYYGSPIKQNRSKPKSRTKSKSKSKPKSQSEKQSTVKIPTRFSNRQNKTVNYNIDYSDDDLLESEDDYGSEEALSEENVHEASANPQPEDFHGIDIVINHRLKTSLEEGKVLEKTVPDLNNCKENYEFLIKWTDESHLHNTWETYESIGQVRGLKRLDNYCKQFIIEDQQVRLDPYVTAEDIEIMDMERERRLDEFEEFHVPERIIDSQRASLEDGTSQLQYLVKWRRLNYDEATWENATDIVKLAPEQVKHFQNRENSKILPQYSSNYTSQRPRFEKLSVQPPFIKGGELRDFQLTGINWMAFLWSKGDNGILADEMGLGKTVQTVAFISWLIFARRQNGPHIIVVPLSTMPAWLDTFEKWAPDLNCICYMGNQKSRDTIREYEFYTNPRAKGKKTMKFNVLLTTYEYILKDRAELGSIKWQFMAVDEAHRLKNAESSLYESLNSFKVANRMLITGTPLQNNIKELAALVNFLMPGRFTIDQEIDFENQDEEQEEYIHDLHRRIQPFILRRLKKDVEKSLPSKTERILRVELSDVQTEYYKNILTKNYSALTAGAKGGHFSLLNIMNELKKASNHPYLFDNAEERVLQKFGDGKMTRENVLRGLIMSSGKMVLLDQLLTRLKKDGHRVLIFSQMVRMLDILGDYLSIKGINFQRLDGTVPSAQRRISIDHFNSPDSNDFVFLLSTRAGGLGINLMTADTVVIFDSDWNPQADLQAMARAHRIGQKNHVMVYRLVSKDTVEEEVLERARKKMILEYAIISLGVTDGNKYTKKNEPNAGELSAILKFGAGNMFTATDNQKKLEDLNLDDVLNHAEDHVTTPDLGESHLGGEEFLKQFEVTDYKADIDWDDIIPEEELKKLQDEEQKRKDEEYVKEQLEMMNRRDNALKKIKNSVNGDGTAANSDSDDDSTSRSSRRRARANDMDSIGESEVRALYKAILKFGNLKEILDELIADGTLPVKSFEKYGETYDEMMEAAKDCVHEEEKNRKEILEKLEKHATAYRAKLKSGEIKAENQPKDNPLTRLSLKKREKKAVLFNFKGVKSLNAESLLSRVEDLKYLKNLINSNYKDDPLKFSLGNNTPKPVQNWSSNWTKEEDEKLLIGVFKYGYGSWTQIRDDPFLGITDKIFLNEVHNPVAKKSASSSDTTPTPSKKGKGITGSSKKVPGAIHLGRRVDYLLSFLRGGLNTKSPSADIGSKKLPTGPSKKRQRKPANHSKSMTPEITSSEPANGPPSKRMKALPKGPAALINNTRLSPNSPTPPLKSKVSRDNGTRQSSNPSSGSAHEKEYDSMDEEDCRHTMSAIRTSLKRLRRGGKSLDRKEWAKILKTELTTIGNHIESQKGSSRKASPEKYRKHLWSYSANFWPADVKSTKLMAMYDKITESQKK
For assay [9], the target named is AMP-activated protein kinase, AMPK (Homo sapiens) (UniProt P54646+O43741+P54619+Q9UGJ0+Q9Y478+Q13131+Q9UGI9). In words: AMP-dependent Kinase enzyme assay. An in vitro enzyme assay that detects ADP turnover that is directly proportional to AMPK activity. This uses naive AMPK that is activated during the assay with MK-8722. It counts as functional. Particulars: 30 µM.

For part of these data: Results with a measured potency or affinity are listed apart.

Sequence of Sialic acid-binding Ig-like lectin 9 (Homo sapiens) (Q9Y336 whole entry): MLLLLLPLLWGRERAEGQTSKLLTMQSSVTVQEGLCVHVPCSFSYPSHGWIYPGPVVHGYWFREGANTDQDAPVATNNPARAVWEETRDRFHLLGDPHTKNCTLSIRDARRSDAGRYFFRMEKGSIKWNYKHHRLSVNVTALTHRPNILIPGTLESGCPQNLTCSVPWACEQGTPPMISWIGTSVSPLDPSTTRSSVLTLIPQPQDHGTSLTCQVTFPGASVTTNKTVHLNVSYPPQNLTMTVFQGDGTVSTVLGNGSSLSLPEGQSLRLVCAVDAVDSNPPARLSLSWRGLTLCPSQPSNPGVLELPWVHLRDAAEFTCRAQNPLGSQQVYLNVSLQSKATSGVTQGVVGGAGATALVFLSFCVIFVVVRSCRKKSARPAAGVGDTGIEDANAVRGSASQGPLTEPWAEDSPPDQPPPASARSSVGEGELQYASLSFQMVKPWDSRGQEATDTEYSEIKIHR
Sequence of Protein translocase subunit SecA (Escherichia coli (strain K12)) (P10408 whole entry): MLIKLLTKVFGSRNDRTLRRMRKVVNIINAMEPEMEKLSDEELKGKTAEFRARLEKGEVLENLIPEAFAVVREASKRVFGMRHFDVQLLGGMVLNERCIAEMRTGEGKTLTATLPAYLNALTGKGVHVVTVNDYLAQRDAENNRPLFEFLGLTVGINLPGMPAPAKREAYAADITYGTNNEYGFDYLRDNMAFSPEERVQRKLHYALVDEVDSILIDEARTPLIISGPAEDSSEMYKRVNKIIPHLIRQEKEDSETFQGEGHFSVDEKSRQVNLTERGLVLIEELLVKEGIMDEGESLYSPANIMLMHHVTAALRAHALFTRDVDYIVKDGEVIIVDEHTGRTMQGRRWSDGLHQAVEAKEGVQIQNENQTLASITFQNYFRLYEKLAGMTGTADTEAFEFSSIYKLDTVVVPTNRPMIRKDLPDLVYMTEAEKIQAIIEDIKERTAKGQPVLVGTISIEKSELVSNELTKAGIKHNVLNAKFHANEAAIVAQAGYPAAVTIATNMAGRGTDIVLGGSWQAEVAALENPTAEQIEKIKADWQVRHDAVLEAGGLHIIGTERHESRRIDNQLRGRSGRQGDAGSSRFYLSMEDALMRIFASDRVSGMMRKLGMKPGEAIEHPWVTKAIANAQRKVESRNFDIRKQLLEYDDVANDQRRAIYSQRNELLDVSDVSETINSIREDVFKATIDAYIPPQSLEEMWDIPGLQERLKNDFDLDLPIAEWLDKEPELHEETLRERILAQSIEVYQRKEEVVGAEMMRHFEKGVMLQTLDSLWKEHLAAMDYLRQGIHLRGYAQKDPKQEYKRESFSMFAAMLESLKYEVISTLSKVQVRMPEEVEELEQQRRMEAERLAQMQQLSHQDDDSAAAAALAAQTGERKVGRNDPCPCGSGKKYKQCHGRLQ

As to `CCS(=O)(=O)N(C)CC(=O)Nc1ccc(Br)cn1`, the Percent Effect in assay [1] is -6.17%; in [2] it was 26.7%; in assay [3], 0.132%; in the assay on Trypanosoma cruzi, -0.402%; in assay [4], -0.444%; in [5] it was 18.2%. In addition, the Percent Effect in the assay filed under Homo sapiens is 13.7%; in assay [6], 1.58%; in [7], 12.8%; in [8], -8.92%.
As to `CC(C)n1cc(CN(Cc2ccc(F)cc2)CC2CCCO2)cn1` (centres undefined), in assay [9], the Percent Effect was 5.24%.
For `COc1ccc(C(=O)N2C[C@@H](O)[C@H](NCc3cnc(C)cn3)C2)cc1`, the Percent Effect in [9] was -12.3%.
On the same count and under the same terms, next, `CN1CSC[C@H]1C(=O)N1CCC(CCc2ccccc2)CC1`: -1.47%.
On the same count and under the same terms, next, `Cc1cc(C(=O)NC(C)CC(=O)c2ccco2)[nH]n1` (centres undefined): 2.92%; `COCCN1C(=O)[C@H]2CC[C@@H]1CN(S(=O)(=O)c1ccc(OC)cc1)C2`: 13.1%.
`CCc1c(C)nn2c(O)cc(C3CCN(C(=O)c4ccccn4)C3)nc12` (centres undefined): in assay [9], the Percent Effect worked out at 4.34%.
With `CSCC(C)(O)CNS(=O)(=O)c1cccc(Cl)c1` (centres undefined), the Percent Effect in [9] is -5.75%.
For `COc1ccc(Cl)cc1-n1nc(C2CCCC2)nc1Cn1cnnn1`, the Percent Effect in [9] was -6.62%.
Consider `COc1ccc(C2CCN(CCCC#N)CC2)cc1`, for which, in assay [9], the Percent Effect was 3.86%.
For the compound `COC(=O)NCC(=O)N1CCCn2nc(CN3CC[C@H](F)C3)cc2C1`, in assay [9], the Percent Effect was 5.46%.
In the case of `CCc1cc(=O)[nH]c(-c2ccc(NC(C)CN3CCOCC3)nc2)n1` (centres undefined), the Percent Effect in [9] is -2.92%.
On the same count and under the same terms, with `CCN(CC)c1ncccc1CNCc1ccc(Cl)s1` the figure was -3.79%.
On to `CCc1nc(C)c(CN2CCOC(Cc3cccc4ccccc34)C2)[nH]1` (centres undefined), for which, in assay [9], the Percent Effect is -0.756%.
The same measure, in the same setting: with `Cc1n[nH]c(C)c1CNc1ccc(-c2nc(C3CC3)no2)cn1` the figure was -4.61%; with `Cc1n[nH]c(C)c1NC(=O)NCc1ccccn1`, -10.3%; with `Cc1nc2c(c(=O)[nH]1)CN(C(=O)CCC1CCCN(C)C1)C2` (centres undefined), 12%.
Regarding `Cc1ccc(O)c(C(=O)N2CCC3(CCCNC3)C2)c1` (centres undefined), the Percent Effect in [9] came to 11.1%.
Still for that read-out and setting: next, `CNc1ccc(C2CN(c3cc(C)nc(N)n3)CCO2)nc1` (centres undefined): 17.3%.
In the case of `O=C(Cc1c[nH]c(=O)[nH]c1=O)N1CCCCC1CCc1ccccc1` (centres undefined), the Percent Effect in [9] was -1.5%.
Regarding `COc1ccc2c(c1)CCCC2CC(=O)NCC(C)(C)C(=O)O` (centres undefined), the Percent Effect in [9] worked out at 0.926%.
On the same count and under the same terms, with `CCc1nnc(CS(=O)(=O)c2ccc(C)cc2)n1C` the figure was 6.29%.
As to `CCNC(=O)[C@@H]1C[C@H](N)CN1c1cc(CC)nc(N(C)C)n1`, the Percent Effect in [9] is -13.7%.
Take `Cc1cc(NCCc2cnccn2)nc(-c2ccccc2O)n1`: in assay [9], the Percent Effect was 19.4%.
On the same count and under the same terms, next, `Cc1cc(CNC(=O)NCCCC(=O)N2CCc3ccccc32)no1`: -2.98%; `NC(=O)C1CCCN1Cc1nccn1CC(F)(F)F` (centres undefined): 1.35%.
The same measure, in the same setting: next, `CC(C)N1CCCC(CNC(=O)CN(C)S(=O)(=O)c2ccccc2)C1` (centres undefined): -1.71%; `Clc1cc(NCc2ccncc2)nc2[nH]ccc12`: -59.2%.
On the same count and under the same terms, next, `CC(C)[C@@H]1CN(C(=O)C2(c3ccccc3)CC2)C[C@H]1C(=O)O`: -2.56%; `CC1COCCN1C(=O)Cc1cc(Cl)c2c(c1)OCCCO2` (centres undefined): 7.18%; `Cc1nc(O)cc(CN2C[C@H](NS(=O)(=O)N(C)C)[C@@H](C3CC3)C2)n1`: -5.32%.
With `CCC(C)(CC(=O)OC)NCc1nc(C)no1` (centres undefined), the Percent Effect in assay [9] is -1.72%.
Consider `CC(C)[C@H]1CN(Cc2ccccn2)C[C@@H]1NC(=O)CCS(C)(=O)=O`, for which, in [9], the Percent Effect was 9.37%.
Same read-out and setting: next, `COc1ccc(Br)c(NC(=O)NCc2cnn(C)c2)c1`: -1.99%; `CC(=O)Nc1ccc(Oc2cc(C)nc(C3CCCNC3)c2)cc1` (centres undefined): -6.11%.
Same read-out and setting: next, `CCOc1cc(F)ccc1NC1CCN(CC(F)(F)F)C1=O` (centres undefined): -28.4%; `CCn1cc(NC(=O)NCCN2CCCCCC2=O)cn1`: 87.7%.
Same read-out and setting: next, `N#CCCN(C(=O)CCc1cscn1)c1ccc2c(c1)OCCO2`: -3.58%; `COCC[C@]1(O)CCN(CC(=O)NCc2ccccn2)C[C@H]1C`: 9.06%.
In the case of `CN1C[C@@H]2CC[C@H](CC1=O)N2C(=O)c1cc2ccccc2[nH]c1=O`, in [9], the Percent Effect amounted to 5.77%.
The same measure, in the same setting: next, `COc1cc(Cl)cc(CN2CCCC(N3CCCC3)C2)c1OC` (centres undefined): 4.91%.
Same read-out and setting: next, `Cc1ccc(C(NC(=O)CCCN2CCCCC2)C(=O)O)cc1` (centres undefined): 11.8%.
Still for that read-out and setting: with `CC(NC(=O)NC1CCN(Cc2ccncc2)CC1)c1ccccc1F` (centres undefined) the figure was -3.35%.
In the case of `Cc1csc(C(C)(C)NCCOc2ccc(CC#N)cc2)n1`, the Percent Effect in assay [9] is -8.66%.
With `CCOc1ccc(CN2CCOCC2c2[nH]ncc2C)cc1CO` (centres undefined), the Percent Effect in [9] turned out to be 22.7%.

For the origin of these results see ChEMBL document CHEMBL3988442, “University of Dundee, Small-Polar-MMV Screening Library” (2021).
